For some assays here: Measured potencies and affinities stand elsewhere.
Legend:
Set-up in all cases: scale not given: direction of the effect not stated beside the values
[1] = target: Protein translocase subunit SecA (Escherichia coli (strain K12)) (UniProt P10408); test: Assay to Identify E. coli SecA ATPase Inhibitors; type: functional; details: 30 µM
[2] = target: T1, Ubiquitin-activating enzyme e1, putative (Leishmania donovani (strain BPK282A1)) (UniProt E9BSI1); test: Leishmania donovani Ubiquitin Activating Enzyme (LdE1); type: functional; details: 30 µM
T1 sequence (whole entry): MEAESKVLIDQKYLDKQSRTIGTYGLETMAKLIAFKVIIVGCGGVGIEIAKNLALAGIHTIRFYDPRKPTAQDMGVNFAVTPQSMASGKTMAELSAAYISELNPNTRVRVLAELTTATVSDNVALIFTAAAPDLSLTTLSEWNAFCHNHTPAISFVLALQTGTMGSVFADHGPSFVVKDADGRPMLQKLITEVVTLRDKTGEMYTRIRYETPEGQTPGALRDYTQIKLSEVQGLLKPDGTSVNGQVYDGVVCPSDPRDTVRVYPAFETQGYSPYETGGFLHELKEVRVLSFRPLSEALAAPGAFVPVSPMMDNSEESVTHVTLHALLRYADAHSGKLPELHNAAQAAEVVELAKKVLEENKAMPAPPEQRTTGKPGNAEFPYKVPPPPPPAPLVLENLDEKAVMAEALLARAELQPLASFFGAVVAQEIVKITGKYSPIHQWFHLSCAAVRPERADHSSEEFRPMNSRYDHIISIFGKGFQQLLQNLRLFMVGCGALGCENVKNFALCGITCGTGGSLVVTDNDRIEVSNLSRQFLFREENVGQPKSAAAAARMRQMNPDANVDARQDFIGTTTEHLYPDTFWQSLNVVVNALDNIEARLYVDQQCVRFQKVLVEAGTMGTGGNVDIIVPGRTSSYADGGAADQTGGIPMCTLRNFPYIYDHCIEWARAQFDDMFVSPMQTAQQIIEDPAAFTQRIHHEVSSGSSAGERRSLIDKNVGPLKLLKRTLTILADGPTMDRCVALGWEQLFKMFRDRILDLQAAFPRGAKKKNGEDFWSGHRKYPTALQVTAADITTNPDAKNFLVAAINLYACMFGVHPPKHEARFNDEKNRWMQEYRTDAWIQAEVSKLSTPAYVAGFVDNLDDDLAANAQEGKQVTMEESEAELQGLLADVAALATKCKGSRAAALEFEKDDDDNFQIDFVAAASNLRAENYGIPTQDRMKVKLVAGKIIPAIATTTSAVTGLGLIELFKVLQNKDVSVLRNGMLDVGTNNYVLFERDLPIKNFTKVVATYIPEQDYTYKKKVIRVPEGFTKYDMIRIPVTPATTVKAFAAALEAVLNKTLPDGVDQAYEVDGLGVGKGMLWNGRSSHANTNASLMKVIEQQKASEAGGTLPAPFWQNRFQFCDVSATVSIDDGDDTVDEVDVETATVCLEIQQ

[3] = target: Sialic acid-binding Ig-like lectin 9 (Homo sapiens) (UniProt Q9Y336); test: Hs-Siglec9 ALPHAscreen SOP 20170721; details: 10 µM
[4] = system: Trypanosoma cruzi; test: Trypanosoma cruzi phosphomannomutase and mannose-1-phosphate guanylyltransferase assay; type: functional; details: 10 µM
[5] = target: T2, Arginase-2, mitochondrial (Homo sapiens) (UniProt P78540); test: in vitro enzyme assay to detect the production of urea directly proportional to the activity of Arginase II; type: functional; details: 33.3 µM; further: in the data most compounds retested in dose-response had high values
T2 sequence (whole entry): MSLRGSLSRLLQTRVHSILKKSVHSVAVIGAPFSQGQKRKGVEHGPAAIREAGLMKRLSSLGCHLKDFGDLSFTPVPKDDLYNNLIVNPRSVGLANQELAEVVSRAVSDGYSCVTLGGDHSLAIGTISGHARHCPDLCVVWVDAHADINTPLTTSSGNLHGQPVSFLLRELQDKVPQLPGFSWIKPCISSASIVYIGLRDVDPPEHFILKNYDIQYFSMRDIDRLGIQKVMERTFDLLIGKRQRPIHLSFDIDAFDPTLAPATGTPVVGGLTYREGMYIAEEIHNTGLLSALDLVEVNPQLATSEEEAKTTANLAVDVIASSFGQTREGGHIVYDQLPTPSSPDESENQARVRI

[6] = target: T3, Proteasome subunit beta (Trypanosoma cruzi) (UniProt O96673); test: Trypanosoma cruzi proteasome chymotrypsin-like activity (TcProtChymo) assay.; further: in the data most compounds retested in dose-response had high values; type: functional; details: 9.37 µM
T3 sequence (whole entry): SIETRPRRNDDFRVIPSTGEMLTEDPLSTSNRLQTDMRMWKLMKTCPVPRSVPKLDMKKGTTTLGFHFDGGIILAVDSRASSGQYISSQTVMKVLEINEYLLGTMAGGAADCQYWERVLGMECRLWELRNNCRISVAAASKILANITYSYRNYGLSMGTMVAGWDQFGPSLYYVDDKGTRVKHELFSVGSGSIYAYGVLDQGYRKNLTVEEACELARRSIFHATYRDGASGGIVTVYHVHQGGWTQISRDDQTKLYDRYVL

[7] = species: Homo sapiens; test: To identify inhibition of the IFN signalling (Jak-Stat) pathway via expression of an eGFP reporter gene under the control of an IFN-stimulated response element (ISRE) containing MxA promoter.; type: functional; details: 30 µM
[8] = target: T4, Tyrosyl-tRNA synthetase, putative (Trypanosoma cruzi (strain CL Brener)) (UniProt Q4DSP6); test: Trypanosoma cruzi tyrosyl tRNA synthetase (TcYRS) _High Tyrosine SOP; type: functional; details: 30 µM; further: in the data most compounds retested in dose-response had high values
T4 sequence (whole entry): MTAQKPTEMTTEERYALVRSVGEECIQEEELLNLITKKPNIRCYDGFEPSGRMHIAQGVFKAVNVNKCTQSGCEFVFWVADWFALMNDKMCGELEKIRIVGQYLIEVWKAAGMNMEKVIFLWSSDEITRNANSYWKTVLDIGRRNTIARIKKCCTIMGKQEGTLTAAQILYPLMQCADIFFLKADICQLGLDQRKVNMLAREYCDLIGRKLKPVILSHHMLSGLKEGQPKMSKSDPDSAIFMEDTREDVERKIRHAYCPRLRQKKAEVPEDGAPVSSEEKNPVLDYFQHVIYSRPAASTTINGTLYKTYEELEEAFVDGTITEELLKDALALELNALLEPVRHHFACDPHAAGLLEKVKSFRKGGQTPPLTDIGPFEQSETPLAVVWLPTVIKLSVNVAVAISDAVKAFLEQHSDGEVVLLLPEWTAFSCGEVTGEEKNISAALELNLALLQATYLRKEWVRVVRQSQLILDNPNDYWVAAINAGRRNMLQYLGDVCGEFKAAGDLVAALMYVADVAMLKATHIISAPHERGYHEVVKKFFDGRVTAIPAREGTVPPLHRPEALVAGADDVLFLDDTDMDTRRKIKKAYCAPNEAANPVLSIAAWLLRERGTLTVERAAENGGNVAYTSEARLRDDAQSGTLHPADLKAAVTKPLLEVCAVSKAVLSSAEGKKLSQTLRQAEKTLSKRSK

[9] = target: T4, Tyrosyl-tRNA synthetase, putative (Trypanosoma cruzi (strain CL Brener)); test: Trypanosoma cruzi tyrosyl tRNA synthetase (TcYRS) SOP; type: functional; details: 30 µM
[10] = target: Chromo domain-containing protein 1 (Saccharomyces cerevisiae (strain ATCC 204508 / S288c) (Baker's yeast)) (UniProt P32657); test: ScCHD-1 Enzyme Inhibition Assay; type: functional; details: 30 µM; further: in the data most compounds retested in dose-response had high values
Sequence of Chromo domain-containing protein 1 (Saccharomyces cerevisiae (strain ATCC 204508 / S288c) (Baker's yeast)) (P32657 whole entry, the tested form may be a part): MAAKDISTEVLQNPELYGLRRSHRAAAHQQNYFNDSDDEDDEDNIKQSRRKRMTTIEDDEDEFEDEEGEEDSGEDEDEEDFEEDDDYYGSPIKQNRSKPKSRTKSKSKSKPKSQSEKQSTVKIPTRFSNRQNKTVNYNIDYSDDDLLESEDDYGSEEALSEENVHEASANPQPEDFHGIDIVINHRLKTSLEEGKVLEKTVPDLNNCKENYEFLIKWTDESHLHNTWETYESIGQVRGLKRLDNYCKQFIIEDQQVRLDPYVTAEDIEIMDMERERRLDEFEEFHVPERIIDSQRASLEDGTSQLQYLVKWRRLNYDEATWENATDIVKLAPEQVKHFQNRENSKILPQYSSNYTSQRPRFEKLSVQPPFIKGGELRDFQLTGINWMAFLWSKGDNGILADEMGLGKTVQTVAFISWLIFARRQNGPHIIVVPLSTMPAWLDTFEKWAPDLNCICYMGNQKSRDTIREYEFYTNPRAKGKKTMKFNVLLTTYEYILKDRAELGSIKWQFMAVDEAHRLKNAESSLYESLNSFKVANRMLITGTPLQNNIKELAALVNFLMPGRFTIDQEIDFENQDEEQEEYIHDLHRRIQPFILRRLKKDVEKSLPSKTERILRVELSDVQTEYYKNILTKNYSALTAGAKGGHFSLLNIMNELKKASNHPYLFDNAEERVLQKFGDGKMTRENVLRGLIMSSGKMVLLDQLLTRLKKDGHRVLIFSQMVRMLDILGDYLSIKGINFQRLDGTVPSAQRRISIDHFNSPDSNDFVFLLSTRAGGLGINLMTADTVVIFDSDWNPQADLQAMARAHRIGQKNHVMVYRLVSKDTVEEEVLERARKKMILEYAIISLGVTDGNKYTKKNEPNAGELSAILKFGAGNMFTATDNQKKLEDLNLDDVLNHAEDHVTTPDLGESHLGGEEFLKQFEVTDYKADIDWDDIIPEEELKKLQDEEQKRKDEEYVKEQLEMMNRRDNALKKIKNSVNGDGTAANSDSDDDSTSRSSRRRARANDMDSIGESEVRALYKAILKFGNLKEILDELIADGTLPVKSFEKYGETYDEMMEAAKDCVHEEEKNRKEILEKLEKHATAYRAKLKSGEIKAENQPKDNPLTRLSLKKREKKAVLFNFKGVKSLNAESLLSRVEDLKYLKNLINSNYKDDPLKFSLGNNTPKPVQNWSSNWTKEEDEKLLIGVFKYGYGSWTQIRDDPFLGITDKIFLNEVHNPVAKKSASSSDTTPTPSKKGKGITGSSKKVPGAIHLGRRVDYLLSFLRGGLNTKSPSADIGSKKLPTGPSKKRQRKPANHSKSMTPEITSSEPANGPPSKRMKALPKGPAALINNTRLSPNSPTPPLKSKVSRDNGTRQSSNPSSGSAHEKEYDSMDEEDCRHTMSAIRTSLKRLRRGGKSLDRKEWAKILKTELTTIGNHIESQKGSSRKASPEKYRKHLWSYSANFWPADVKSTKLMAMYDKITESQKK

Sequence of Protein translocase subunit SecA (Escherichia coli (strain K12)) (P10408 whole entry): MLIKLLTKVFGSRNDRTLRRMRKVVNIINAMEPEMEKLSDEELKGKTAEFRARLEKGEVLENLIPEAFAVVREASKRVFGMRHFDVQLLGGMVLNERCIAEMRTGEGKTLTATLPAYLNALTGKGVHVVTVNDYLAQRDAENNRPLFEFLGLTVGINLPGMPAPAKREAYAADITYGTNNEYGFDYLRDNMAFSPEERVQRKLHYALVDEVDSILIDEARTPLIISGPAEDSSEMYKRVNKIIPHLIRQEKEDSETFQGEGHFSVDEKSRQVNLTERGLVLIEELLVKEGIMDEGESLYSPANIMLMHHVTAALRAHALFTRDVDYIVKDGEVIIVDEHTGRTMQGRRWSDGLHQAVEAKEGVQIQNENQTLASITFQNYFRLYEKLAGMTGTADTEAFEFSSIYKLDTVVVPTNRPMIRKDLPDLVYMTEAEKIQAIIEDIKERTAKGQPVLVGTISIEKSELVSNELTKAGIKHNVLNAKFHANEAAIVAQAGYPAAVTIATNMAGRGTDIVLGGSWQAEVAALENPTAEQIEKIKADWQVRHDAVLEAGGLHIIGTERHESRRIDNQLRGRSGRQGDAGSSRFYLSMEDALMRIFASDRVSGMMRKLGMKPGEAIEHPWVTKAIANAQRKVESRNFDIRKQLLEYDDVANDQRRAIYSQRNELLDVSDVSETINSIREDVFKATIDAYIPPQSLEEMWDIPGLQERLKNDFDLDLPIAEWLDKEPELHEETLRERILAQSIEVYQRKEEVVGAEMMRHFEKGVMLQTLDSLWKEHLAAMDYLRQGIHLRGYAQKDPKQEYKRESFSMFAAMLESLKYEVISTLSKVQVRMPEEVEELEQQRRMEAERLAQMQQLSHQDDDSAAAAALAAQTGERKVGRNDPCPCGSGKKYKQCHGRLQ
Sequence of Sialic acid-binding Ig-like lectin 9 (Homo sapiens) (Q9Y336 whole entry): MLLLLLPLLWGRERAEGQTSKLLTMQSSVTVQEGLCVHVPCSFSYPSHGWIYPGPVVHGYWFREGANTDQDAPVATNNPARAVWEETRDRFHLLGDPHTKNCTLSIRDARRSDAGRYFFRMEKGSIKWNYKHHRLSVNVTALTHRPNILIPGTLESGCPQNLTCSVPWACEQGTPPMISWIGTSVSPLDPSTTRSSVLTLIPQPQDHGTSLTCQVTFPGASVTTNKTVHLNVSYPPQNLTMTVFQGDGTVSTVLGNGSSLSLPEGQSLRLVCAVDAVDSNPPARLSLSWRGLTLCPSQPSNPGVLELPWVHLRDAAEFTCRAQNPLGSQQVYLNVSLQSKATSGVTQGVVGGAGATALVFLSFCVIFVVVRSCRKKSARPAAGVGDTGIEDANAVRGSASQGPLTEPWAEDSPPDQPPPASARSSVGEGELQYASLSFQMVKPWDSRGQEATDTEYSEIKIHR

SMILES	Percent Effect [1] [%]	Percent Effect [2] [%]	Percent Effect [3] [%]	Percent Effect [4] [%]	Percent Effect [5] [%]	Percent Effect [6] [%]	Percent Effect [7] [%]	Percent Effect [8] [%]	Percent Effect [9] [%]	Percent Effect [10] [%]
c1ccc(CCNC2CCc3ncnn3C2)nc1 (stereo not given)	-0.356	18.2	-2.1	-0.373	-1.84	11.8	8.49	11.8	23.5	-9.93
CCN1CCn2nc(CCC(=O)N3CCCC3)cc2C1	-6.01	2.7	0.796	-3.98	0.35	19	8.04	5.85	14.6	-5.3
Cc1nnc(NC(=O)CN2CCCC(Cn3cncn3)C2)s1 (stereo not given)	-3.75	10.7	7.25	1.41	6.21	12.3	-17.8	5.79	10.3	-8.83
COc1cc(C(=O)N2CCCS2(=O)=O)cc(Cl)c1OC	-4.13	24	3.41	-0.602	-4.88	9.07	7.8	4.74	15.4	-12.8
COc1ccccc1CC(=O)N1CC[C@@]2(CCCO2)[C@@H](OC)C1	-3.82	4	-4.43	-3.35	-9.29	6.4	14.4	-1.06	5	-24.2
CN(C)S(=O)(=O)N1CCN(C(=O)c2ccc3ccn(C)c3c2)CC1	-5.48	8.11	12	5.72	8.74	13.9	5.78	2.66	9.76	-5.25
OC(CNCCn1cccn1)c1ccc2c(c1)OCCO2 (stereo not given)	-5.4	13.3	10.3	1	0	4.83	-2.77	4.74	10.3	-13.4
NC(=O)C1CCN(C(=O)c2cccc(OCc3cscn3)c2)CC1	-1.56	10.3	-4.08	-3.1	5.33	5.89	26.4	2.39	10.8	-2.13
CC(C)c1cc(C(=O)N(C)Cc2cccc3ncccc23)n(C)n1	-3.2	12	13.8	0.986	-1.77	13.1	36.7	3.17	12.5	-26
Cc1ccc(C(N)c2cccc(S(C)(=O)=O)c2)cc1 (stereo not given)	-4.76	10.7	8.28	-1.81	5.76	5.34	27	4.74	5.13	-9.27
COc1cc(N2CCCC(c3nccn3CCN(C)C)C2)nc(N)n1 (stereo not given)	-9.14	2.7	4.84	3.59	4.54	4.62	5.13	7.98	17.1	11.6
O=S(=O)(c1ccccc1Cl)N1CCc2nc(C3CCNCC3)ncc2C1	-4.22	1.33	8.22	3.75	-1.33	12.2	34.8	6.35	12.5	-26.2
O=C1NC2(CCN(Cc3nccs3)CC2)CC1c1ccncc1 (stereo not given)	-7.46	9.09	9.45	6.13	-6.07	6.8	-18.5	3.68	10.3	0.471
CC(C)NC(=O)CC1COC2(CCN(Cc3ccccc3)CC2)C1 (stereo not given)	-1.47	16.9	-1.95	-2.25	2.28	16.2	-3.75	7.73	10	-5.41
CC(O)CNC(=O)NCc1cccnc1OC1CCCC1 (stereo not given)	-1.77	13.3	-3.55	-3.21	7.54	2.63	10.2	6.84	2.56	-11.2
Cc1cc(C(=O)NCc2ccc(N3CCCC(C(N)=O)C3)cc2)[nH]n1 (stereo not given)	-7.13	10.7	-2.98	-3.21	-0.887	16.2	14.9	0.526	5.13	-7.84
O=C1CCCN1Cc1nnc2n1CCN(Cc1ccoc1)CC2	-6.7	9.09	-2.11	-3.94	1.83	0.601	26.1	-1.93	-2.5	-3.88
Cc1nc(CN2CCC3(CC2)NC(=O)CC3c2ccccc2)cs1 (stereo not given)	-3.5	-1.3	-0.193	0.375	-0.913	9.19	4.58	8.7	12.5	-9.48
CCc1n[nH]c(C2CN(C(=O)c3ncoc3C(C)C)CCO2)n1 (stereo not given)	1.99	15.6	8.33	-0.746	-2.25	2.46	17.6	2.94	18.8	-8.96
Cc1n[nH]c(C)c1C1COCCN1C(=O)c1cc(Cl)c[nH]1 (stereo not given)	-1.38	2.56	3.4	-3.47	9.02	-1.96	15	-2.39	1.21	2.03
CC1CCN(C(=O)c2cccc3ncccc23)CC1	-2.07	-5.33	1.04	-1.21	-1.33	3.48	19	4.74	7.69	1.83
NC(=O)Cn1cc(NC(=O)N2CCCC2)cn1	1.14	12.8	-7.88	-0.469	8.61	11.7	19.1	5.26	18.1	-4.77
COCCC(=O)N1CCC2(CC1)CC(c1ccccc1)CN(C)C2 (stereo not given)	-6.06	5.41	7.24	2.42	1.75	18.7	-4.11	4.79	12.2	-5.37

— ChEMBL document CHEMBL3988442, “University of Dundee, Small-Polar-MMV Screening Library” (2021)
